Bioassay records: PubChem, National Center for Advancing Translational Sciences (NCATS)
Tau fibril ThT: blocks human tau fibril formation measured by thioflavin T. P10636. AID 1460. hit rate 2.1% among 270,000. recombinant tau K18 P301L, heparin-induced fibrillization, ThT fluorescence. Potency, µM (top dose mostly 57.4 µM), for the others: at the top dose activity, negative = inhibition, hits mostly inhibitors; further: potency means the concentration at half of the fitted maximal effect; nearly all actives have a fitted effect of over 55% in size
Target sequence (P10636 561-689 P618L limits assumed): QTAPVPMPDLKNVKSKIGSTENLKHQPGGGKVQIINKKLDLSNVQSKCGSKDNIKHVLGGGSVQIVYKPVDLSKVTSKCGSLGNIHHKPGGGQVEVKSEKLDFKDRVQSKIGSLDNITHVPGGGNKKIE
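ThT emission at 510 nm, taken 1 hr after adding 30 uM dye, quantifies aggregates formed when 20 uM heparin acts on human tau K18 P301L for 6 hr at 37 C.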
Tau fluor cs: counter-screen for tau fibril formation inhibitors | tau K18 P301L (four-repeat tau fragment) Alexa594 fluorescence, heparin fibrillization | Potency, µM (highest dose often 57.7 µM), without a hit: at the highest dose activity change, negative = decrease | hit rate 0.93% among 280,000 | AID 1463; further: potency means the concentration at half of the fitted maximal effect; nearly all actives have a fitted effect of over 55% in size
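Human K18 P301L tau (15 uM unlabeled plus 0.24 uM Alexa 594-labeled, final) in 100 mM sodium acetate pH 7 was mixed with compound and 20 uM heparin and incubated 6 hr at 37 C.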
Sfp inh: inhibitors of Bacillus subtilis Sfp phosphopantetheinyl transferase; Q9F4F7; Biochemical Sfp PPTase activity, qHTS; Potency, µM, without a hit: largest response in the series, negative = inhibition, most hits filed as inhibitors; hit rate 3.5% among 310,000; AID 1490;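 further: the enzyme is Sfp with the accession as filed and its product quenches rhodamine fluorescence; potency means the concentration at half of the fitted maximal effect; 0% = enzyme reaction without inhibitor and -100% = no enzyme wells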
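Fluorescence-quenching assay with 15 nM Sfp, 5 uM rhodamine-CoA and 12.5 uM BHQ-2-labelled ybbR peptide in pH 7.6 Hepes/MgCl2 buffer. Enzyme was pre-incubated with compound for 15 min at room temperature. Rate was taken from the 30-min fluorescence change (525/598 nm).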
Coupling enz: inhibits coupling enzyme system, counter-screen for aldolase hits; coupling enzyme system counterscreen, AmpLite Red fluorescence; activity change, negative = inhibition, % at 58.2 µM, hits read low; hit rate 0.67% among 290,000; AID 2472; in the data active means activity change below about -30%
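Fluorescence at 525 nm excitation and 598 nm emission measured inhibition of the coupled detection system without aldolase. Compounds (at 57.5 uM final) were preincubated 10 min at room temperature with coupling enzyme reagent before a 20 min substrate/AmpLite Red step.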
Tau FP inhib: blocks human tau fibril formation measured by polarization | Potency, µM (highest dose often 57.7 µM), for the others: at the top dose activity, negative = inhibition, actives largely listed as inhibitors | K18 P301L tau heparin fibrillization, Alexa594 FP, 6 h | hit rate 0.39% among 280,000 | AID 1468; further: potency means the concentration at half of the fitted maximal effect; nearly all actives have a fitted effect of over 55% in size
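Human K18 P301L fragment (15 uM unlabeled plus 0.24 uM Alexa 594-labeled) in 100 mM sodium acetate pH 7 with compound, aggregation induced by 20 uM heparin for 6 hr at 37 C. ThT (30 uM) added for 1 hr, then Alexa 594 FP read.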
* hit, by the source's call; ? = inconclusive; · = no result given; [ ] = dose if it differs, or a comment. A selection: hits, their analogues and other compounds. The true share with any hit is near 5.2%. Unless noted, the call rests on the fitted dose curve; in most records, active means well fitted curve in the direction sought with a large enough effect; inconclusive means small, poorly fitted or top-dose-only effect, or another doubt; inactive means no such curve, though single readings can be large; an effect the other way counts as inactive or inconclusive. Unless noted, on the % scale 0 is the no-effect control and ±100 the full control effect.

SMILES	Tau fibril ThT	Tau fluor cs	Sfp inh	Coupling enz	Tau FP inhib
C#CC[N+]1(C)[C@@H]2CC[C@H]1CC(OC(=O)C(CO)c1ccccc1)C2 (stereo not given in full)	·	·	1%	6	·
CC1COC2=C1C(=O)C(=O)c1c2ccc2c1CCCC2(C)C (stereo not given)	13µM*	?	?	-36*	?
Cc1ccc(S(=O)(=O)c2nnn3c2nc(N2CCC(C(N)=O)CC2)c2cc(Cl)ccc23)cc1C	?	?	·	·	-4%
CCCCC/C=C\C/C=C\C/C=C\C/C=C\CCCC(=O)NCc1ccoc1	22µM*	-12%	22µM*	1	?
C=CCc1cc(OC)c2c(c1OC)OCO2	-6%	-8%	8%	-2	-8%
CC(=O)N1CCN(CC(=O)Nc2ccc(C#N)c(Cl)c2)CC1	-3%	-4%	9%	4	-10%
COC(=O)[C@@H]1[C@@H](O)[C@@]2(O)c3c(OC)cc(OC)cc3O[C@@]2(c2ccc(OC)cc2)[C@H]1c1ccccc1	-9%[11.5 µM]	-10%[11.6 µM]	10%	1	-5%[11.6 µM]
CCOc1cc(C2C(C#N)=C(N)Oc3c2c(=O)oc2ccccc32)ccc1OC(=O)c1cccs1 (stereo not given)	-11%	?	50µM*	2	?
Cc1ccc(/C=C2/C(=O)NC(=O)N(Cc3ccc(F)cc3)C2=O)o1	·	-3%	35µM*	0	-1%
CCN1C[C@]2(COC)CC[C@H](O)[C@@]34[C@@H]5C[C@H]6[C@@H](OC)[C@H]5[C@](O)(C[C@@H]6OC)[C@@](O)([C@@H](OC)[C@H]23)[C@@H]14	·	·	20%	1	·
O=C1Nc2ccc(Br)cc2C(c2ccc(Cl)cc2)=NC1O (stereo not given)	·	·	-2%	-34*	·
COc1ccc2c(c1)CCC1[C@@H]2CCC2(C)[C@@H](NCCCCCCN3C(=O)C=CC3=O)CC[C@@H]12 (stereo not given in full)	?	-19%	-26%	3	-13%
CCCCCCCSc1cc(OC)c(CCN(C)C)cc1OC	?	-14%	14µM*	2	5%
O=C1NC(=O)N(Cc2ccccc2)C(=O)/C1=C/c1cnc(-c2ccccc2)nc1	?	-21%	56µM*	0	?
Cc1ccc(-n2c(C)cc(/C=C3/C(=O)NC(=O)N(C)C3=O)c2C)cc1	?	-15%	-17%	-2	-7%
CCCCC/C=C\C/C=C\C/C=C\C/C=C\CCCC(=O)OCCN	?	-4%	63µM*	-2	3%
CN1CCN(c2ccc([N+](=O)[O-])c3no[n+]([O-])c23)CC1	13µM*	?	-23%	-28	?
CCOc1ccc(CCNC(=O)c2cc3c(-c4cccc(OC)c4)nn(C)c3s2)cc1OCC	?	?	·	·	-18%
CCN1C(=O)c2ccccc2Sc2ccc(NC(=O)c3ccc(C)c(F)c3)cc21	5%	-19%	·	·	?
COC(=O)c1c(N)n(Cc2ccc(OC)cc2)c2nc3ccccc3nc12	3%	-29%	-5%	-2	12%
CC(=O)Oc1c2c(c(CC=C(C)C)c3c1C(=O)C1=CC4CC5C(C)(C)OC(C/C=C(\C)C(=O)O)(C4=O)[C@]15O3)OC(C)(CCC=C(C)C)C=C2 (stereo not given in full)	7.1µM*	?	25µM*	-2	10µM*
c1ccc(CNCCc2ccc3c(c2)OCO3)nc1	-1%	2%	-4%	0	3%
C=C1C(=O)O[C@H]2[C@H]1[C@H](OC(=O)CC(=O)O[C@@H]1C[C@@H](C)[C@@H]3C=CC(=O)[C@@]3(C)[C@H]3OC(=O)C(=C)[C@H]13)C[C@@H](C)[C@H]1C=CC(=O)[C@]12C	16µM*	-8%	-21%	-1	11µM*
NC(N)=N/N=C/c1ccc(N(c2ccccc2)c2ccccc2)cc1	·	·	40µM*	0	·
Cc1nn(CCC#N)c2c1P(=S)(N1CCCC1)OC(c1ccc(F)cc1)=N2 (stereo not given)	32µM*	-25%	10µM*	2	?
SMILES	Tau fibril ThT	Tau fluor cs	Sfp inh	Coupling enz	Tau FP inhib
CC1(C)C(C(=O)N2CCN(c3ccc(Cl)cc3)CC2)C1(C)C	·	·	-3%	-1	·
CN1C(=O)/C(=C/c2ccc(N3CCCCCC3)o2)C(=O)NC1=S	14µM*	-12%	50µM*	2	-2%
COc1cc2c(cc1O)C(CCc1ccc(Cl)cc1)N(C)CC2 (stereo not given)	-7%	-5%	8%	2	6%
COc1ccc(/C=C2/C(=O)NC(=O)N(Cc3ccco3)C2=O)cc1	4%	4%	?	-19	3%
COc1ccc(NC2=NC(C)(C)CS2)cc1	4%	5%	56µM*	5	0%
COc1ccc(NC2=NCC(C)S2)cc1 (stereo not given)	-7%	-7%	14%	-1	-4%
